The record followed here is PubChem BioAssay (Tox21).

The structures appear in SMILES notation. Several values for one entry are separate records, joined by “and”; a condition that tells them apart may be missing. Equal values may be shown once. Results filed as inconclusive are left out. Entries that show only a call come without a potency. Activity calls are given as the source filed them. The call rests on the fitted dose curve.
Potency means the concentration at half of the fitted maximal effect.

Sequence of Muscarinic acetylcholine receptor M1 (Homo sapiens) (P11229 whole entry, looked up): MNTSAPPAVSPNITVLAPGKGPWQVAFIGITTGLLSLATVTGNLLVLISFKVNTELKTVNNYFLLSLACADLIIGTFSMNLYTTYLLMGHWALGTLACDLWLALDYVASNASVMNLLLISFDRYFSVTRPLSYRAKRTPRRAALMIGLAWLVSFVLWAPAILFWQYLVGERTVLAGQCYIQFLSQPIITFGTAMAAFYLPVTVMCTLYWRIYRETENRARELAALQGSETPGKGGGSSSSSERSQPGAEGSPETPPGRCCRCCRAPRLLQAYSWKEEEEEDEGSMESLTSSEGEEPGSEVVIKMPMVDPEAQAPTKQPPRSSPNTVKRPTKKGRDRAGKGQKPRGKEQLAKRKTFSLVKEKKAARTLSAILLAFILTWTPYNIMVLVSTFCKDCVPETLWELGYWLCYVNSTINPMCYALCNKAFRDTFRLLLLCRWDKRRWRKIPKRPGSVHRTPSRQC

The assay deals with Muscarinic acetylcholine receptor M1 (Homo sapiens) (UniProt P11229). The experiment in a line: Cholinergic receptor muscarinic 1 (CHRM1) small molecule antagonists, cell-based qHTS assay (AID 1963588). Further: nearly all actives have a fitted effect of over 40% in size. Conditions: CHRM1-CHO antagonist mode, calcium flux fluorescence; series mostly up to 61.5 µM. The gist of the method:
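CHRM1-CHO calcium-flux assay, antagonist mode. Cells were seeded 18 h, dye-loaded 1 h at 37 C and given compound for 5 min at RT, then acetylcholine was added at 50nM. FDSS fluorescence was read 3 min; 15 concentrations, three runs.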
In the case of `CCCCCCCCCCCC[N+](C)(C)C`, the Potency is 374 nM (active) and 421 nM (active) and 334 nM (active).

As for `O=C1CCCCCCCCCCC1`, the Potency result was “inactive”. `CC(=O)[C@H]1CC[C@H]2[C@@H]3CC=C4C[C@@H](O)CC[C@]4(C)[C@H]3CC[C@]12C`: the Potency entry was “inactive”.

For `O=C1O[C@H](CO)[C@@H](O)[C@H](O)[C@H]1O`, the Potency result is “inactive”. With `Brc1nc2ccccc2s1`, the Potency entry was “inactive”. Turning to `CCCCCCCCCCCCCC[N+](C)(C)Cc1ccccc1`, the Potency was 2.7 µM (active) and 631 µM (active).

As for `CCCCCCCCOc1ccc(C(=O)c2ccccc2)c(O)c1`, the Potency entry is “inactive”.

On to `Clc1ccc(Cl)c(Cl)c1Cl`, for which the Potency entry is “inactive”.

Take `COc1ccc(C(Cl)=C(c2ccc(OC)cc2)c2ccc(OC)cc2)cc1`: the Potency result is “inactive”. For the compound `CCCCC1(COC(=O)CCC(=O)O)C(=O)N(c2ccccc2)N(c2ccccc2)C1=O`, the Potency result was “inactive”. As for `CN(C)CCCN`, the entry is “inactive”. As for `C=C(C)C(=O)O[C@H]1C[C@@H]2CC[C@@]1(C)C2(C)C`, the entry is “inactive”; as for `C=CCOC(=O)c1ccccc1C(=O)OCC=C`, “inactive”; as for `CC(=O)c1ccc(S(=O)(=O)NC(=O)NC2CCCCC2)cc1`, “inactive”. As for `CCC(O)OC(O)CC` (stereo not given), the entry is “inactive”; as for `CC(C)CC(=O)CC(C)CC(C)C` (stereo not given), “inactive”. As for `O=c1n(CC2CO2)c(=O)n(CC2CO2)c(=O)n1CC1CO1` (stereo not given), the Potency result was “inactive”.

For `O=C(/C=C/C=C/c1ccc2c(c1)OCO2)N1CCCCC1`, the Potency entry was “inactive”. As for `Cc1cc(Cc2ccc(N)c(C)c2)ccc1N`, the entry is “inactive”. In the case of `CCC[C@H](N[C@@H](C)C(=O)N1[C@H](C(=O)O)C[C@@H]2CCCC[C@@H]21)C(=O)OCC`, the Potency entry is “inactive”.
